This is an account of results in PubChem BioAssay (NCATS).

Assay [1] has as its system NIH3T3. The experiment in a line: Cytotoxic Profiling of Annotated Libraries Using Quantitative High-Throughput Screening (AID 1296008). To be noted: Five cell lines viability, CellTiter-Glo ATP luminescence, 48-72 h; max response: active compounds read low. An outline of the steps:
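Compounds were pin-transferred onto cells and incubated 48 or 72 hr at 37 degree Celsius, 95% humidity. CellTiter-Glo was added, plates sat 10 min at room temperature, then ATP-coupled luminescence was imaged as the viability read-out.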
Background: In ATP-based viability assays light output follows the ATP content of the culture.

The test system of the next assay is HACAT. The experiment in a line: qHTS assay to identify novel small-molecules to repurpose for Merkel cell carcinoma treatment (AID 1296009). To be noted: MCC and control cell lines, CellTiter-Glo viability, 72 h; at 44.8 µM (top of the series) unless noted. In outline: (§1)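 qHTS format: cells treated with library compounds in DMSO across 8 (NPC) or 11 (MIPE) concentrations. Readout after 72 hr at 37 degree celsius was CellTiter-Glo luminescence.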
In general terms: In qHTS, concentration-response curves come from the screen itself.

Another assay deals with MCC-13. Described as above. Particulars: MCC and control cell lines, CellTiter-Glo viability, 72 h; series mostly up to 46 µM. In outline:
as §1

In a further assay the test system is MCC-26. The assay is described as above. To be noted: MCC and control cell lines, CellTiter-Glo viability, 72 h; series mostly up to 46 µM. In outline:
as §1

In a further assay the test system is MKL-1. The description is as above. To be noted: MCC and control cell lines, CellTiter-Glo viability, 72 h; series mostly up to 46 µM. In outline: as §1
The test system of assay [2] is NIH3T3. The assay is described as above. To be noted: MCC and control cell lines, CellTiter-Glo viability, 72 h; at 44.8 µM (top of the series) unless noted. In outline: as §1
Another assay concerns UISO. The assay is described as above. To be noted: MCC and control cell lines, CellTiter-Glo viability, 72 h; series mostly up to 46 µM. An outline of the steps: as §1
The test system of another assay is WaGa. The assay is described as above. To be noted: MCC and control cell lines, CellTiter-Glo viability, 72 h; series mostly up to 46 µM. In outline:
as §1

The test system of the next assay is HEK293T. The description is as above. Particulars: MCC and control cell lines, CellTiter-Glo viability, 72 h; at 44.8 µM (top of the series). In outline:
as §1

The test system of another assay is MKL-2. The description is as above. Particulars: MCC and control cell lines, CellTiter-Glo viability, 72 h; series mostly up to 46 µM. An outline of the steps:
as §1

Several values for one entry are separate records, joined by “and”; a condition that tells them apart may be missing. Identical values can stand only once. Results filed as inconclusive are left out. Values without a mark were called inactive. Activity calls are given as the source filed them. Calls follow the shape of the dose curve; as a rule, active = well fitted inhibition curve with a large enough effect; inconclusive = small, poorly fitted or top-dose-only effect; inactive = flat fitted curve, though single readings scatter.
% is scaled to controls: 0 for no effect and ±100 for the full control effect; potency is read from the fitted curve at half-maximal effect.
Also: nearly all actives have a fitted effect of over 60% in size.

With `COCCOc1nc(-c2ccc(Cl)c(Cl)c2)n(-c2ccc(NC(=O)CCl)cc2)n1`, the Potency in the assay on NIH3T3 [1] was 4.11 µM (active). The result with HACAT was inactive. Also, the Potency entry with MCC-13, in the assay with MCC-26 and in the assay with MKL-1 was “inactive” each time.
Consider `COc1cccc([C@@H](C)NCCCc2ccccc2Cl)c1`, for which the outcome with NIH3T3 [1], with HACAT and in the assay on NIH3T3 [2] was inactive. The Potency result in the assay with MCC-13, with MCC-26, in the assay with MKL-1, in the assay on UISO and in the assay on WaGa was “inactive” throughout.
Regarding `CCN(CC)CCOC(=O)c1ccc(N)cc1`, the max response in the assay with NIH3T3 [1] was -2.46%. In addition, the result in the assay on HACAT and in the assay with HEK293T was inactive. The Potency entry in the assay with MCC-13, in the assay on MKL-1, in the assay with MKL-2, in the assay with UISO and in the assay on WaGa was “inactive” throughout.
Regarding `c1cc(-c2sc(-c3ccncc3)c(-c3ccncc3)c2-c2ccncc2)ccn1`, the max response in the assay with NIH3T3 [1] is 4.17%. For the same compound, the call with HACAT was inactive. The Potency result in the assay on MCC-13, in the assay with MCC-26, in the assay with MKL-1, with MKL-2 and in the assay with WaGa was “inactive” each time.
For the compound `CC=C(C)C(=O)O[C@H]1C(C)=C[C@]23C(=O)[C@@H](C=C(CO)[C@@H](O)[C@]12O)[C@H]1[C@@H](C[C@H]3C)C1(C)C`, the max response in the assay on NIH3T3 [1] was -20.8%. For the same compound, the outcome in the assay on HACAT was inactive. For the same compound, the Potency entry in the assay with MCC-13, with MCC-26, in the assay with MKL-1, with MKL-2 and with WaGa was “inactive” in each case.
As for `Cc1c[nH]c(C=C2C(=O)Nc3ccccc32)c1CCC(=O)O`, in the assay on NIH3T3 [1], the max response is -18.5%. The compound was classed as inactive in the assay with HACAT. Further, the Potency result with MCC-13, in the assay with MCC-26, in the assay with MKL-1, in the assay on MKL-2 and in the assay with WaGa was “inactive” throughout.
Take `CC(C)(C)COc1ccc(-n2cc(C(=O)O)cn2)cc1C#N`: the max response in the assay with NIH3T3 [1] was 3.94%. For the same compound, in the assay with HACAT, the result was inactive. Moreover, the Potency entry in the assay on MCC-13, in the assay with MCC-26, with MKL-1, with MKL-2, in the assay with UISO and in the assay on WaGa was “inactive” each time.
`Clc1ccc(-c2nc3sccn3c2C=NOCc2ccc(Cl)c(Cl)c2)cc1`: the max response with NIH3T3 [1] is -1.3%. Besides, in the assay with HACAT, the compound was called inactive. Besides, the Potency result with MCC-13, with MCC-26, in the assay on MKL-1, in the assay with MKL-2, in the assay on UISO and in the assay with WaGa was “inactive” in each case.
On to `CCOc1ccc(Nc2nc(-c3c(C)nc4ccccn34)cs2)cc1`, for which the Potency in the assay with NIH3T3 [1] was 5.3 nM (active) and 73.1 nM (active); in the assay on MCC-13 it was 37.2 nM (active); in the assay on MCC-26 it was 52.6 nM (active). For the same compound, the result in the assay with HACAT was inactive.
Turning to `N[C@@]1(C(=O)O)CS(=O)(=O)[C@H]2[C@H](C(=O)O)[C@H]21`, in the assay on NIH3T3 [1], the max response is -12.5%. The compound was classed as inactive with HACAT. Further, the Potency entry in the assay with MCC-13, in the assay with MCC-26, with MKL-1, in the assay with MKL-2, with UISO and in the assay on WaGa was “inactive” each time.
Turning to `COc1ccc(-c2coc3cc(O)ccc3c2=O)cc1`, in the assay on NIH3T3 [1], the max response is -7.78%. Moreover, the call in the assay with HACAT was inactive. In addition, the Potency entry with MCC-13, in the assay on MCC-26, with MKL-1, in the assay with MKL-2, in the assay with UISO and in the assay with WaGa was “inactive” each time.
Regarding `COC(=O)N[C@H](C(=O)N1CCC[C@@H]1c1ncc(-c2ccc(-c3ccc(-c4cnc([C@@H]5CCCN5C(=O)[C@@H](NC(=O)OC)C(C)C)[nH]4)cc3)cc2)[nH]1)C(C)C`, the max response in the assay with NIH3T3 [1] is 2.81%. For the same compound, in the assay on HACAT, the outcome was inactive. Moreover, the Potency result in the assay with MCC-13, with MCC-26, with MKL-1, in the assay with MKL-2, with UISO and in the assay with WaGa was “inactive” throughout.
With `CN(C)CCC=C1c2ccccc2COc2ccc(CC(=O)O)cc21`, the compound was classed as inactive in the assay with NIH3T3 [1], with HACAT and in the assay with NIH3T3 [2]. For the same compound, the Potency entry in the assay on MCC-13, in the assay with MCC-26, in the assay with MKL-1, in the assay with MKL-2, with UISO and in the assay with WaGa was “inactive” throughout.
As to `CCNc1cc(NC2CCC(O)CC2)nc(Nc2ccc3c(ccn3Cc3ccccc3)c2)n1` (stereo not given), the call in the assay with NIH3T3 [1], in the assay on HACAT and in the assay on NIH3T3 [2] was inactive. Further, the Potency result in the assay with MCC-13, with MCC-26, with MKL-1, with UISO and in the assay with WaGa was “inactive” each time.
As for `CON=C(C(=O)N[C@@H]1C(=O)N2C(C(=O)OCOC(=O)C(C)(C)C)=C(C=Cc3scnc3C)CS[C@H]12)c1csc(N)n1`, the outcome with NIH3T3 [1], with HACAT and in the assay with NIH3T3 [2] was inactive. The Potency result in the assay with MCC-13, with MCC-26, with MKL-1, in the assay with MKL-2 and in the assay with UISO was “inactive” in each case.
Consider `CC[C@H]1OC(=O)[C@H](C)[C@@H](O[C@H]2C[C@@](C)(OC)[C@@H](O)[C@H](C)O2)[C@H](C)[C@@H](O[C@@H]2O[C@H](C)C[C@H](N(C)C)[C@@H]2O)[C@](C)(O)C[C@@H](C)CN(C)[C@H](C)[C@@H](O)[C@]1(C)O`, for which the outcome with NIH3T3 [1], in the assay on HACAT and in the assay with NIH3T3 [2] was inactive. Moreover, the Potency result in the assay with MCC-13, in the assay with MCC-26, in the assay on MKL-1, with UISO and in the assay on WaGa was “inactive” each time.
As to `CC1(C)Cc2c(sc(NC(=S)NC(=O)c3ccccc3)c2C(=O)O)CO1`, the compound was classed as inactive with NIH3T3 [1], in the assay with HACAT, in the assay on HEK293T and in the assay with NIH3T3 [2]. The Potency result in the assay on MCC-13, with MKL-1, with UISO and in the assay on WaGa was “inactive” throughout.
With `CC1(C)CCC[C@@]2(C)[C@@H]1CC[C@@]1(C)OC(=O)C[C@H]21`, in the assay with NIH3T3 [1], the max response was 1.1%. For the same compound, in the assay with HACAT, the compound was classed as inactive. Further, the Potency result with MCC-13, in the assay with MCC-26, in the assay on MKL-1, with MKL-2, in the assay with UISO and in the assay with WaGa was “inactive” each time.
